Measured values published in PubChem BioAssay (NCI).
Values joined by “and” are separate entries in the source; they are usually repeats but may differ in a detail not shown here. Equal values may be shown once. The panel holds about 79,000 compounds, 15% with a hit somewhere; the sample as a whole holds those more often. Active and inactive are the calls of the source. No stated cut-off is given here; in the data, active means growth inhibition above about 70%; inactive means the rest.

What was measured:
[1] = NCI Yeast Anticancer Drug Screen. Data for the rad50 strain (AID 155);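 further: 0% = growth of vehicle-only cultures of the same strain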; settings: S. cerevisiae rad50 strain growth inhibition, hits give high values
Method in brief: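 DNA repair mutant yeast, compound exposure, growth read-out; inhibition is taken relative to vehicle.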

[2] = NCI Yeast Anticancer Drug Screen. Data for the mec2-1 strain (AID 157); settings: S. cerevisiae mec2-1 strain, hits give high values
Method in brief: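 mec2-1 yeast strain, carrying an alteration in DNA damage repair or cell cycle control, was exposed to compounds; growth inhibition was measured relative to vehicle-treated controls.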

[3] = NCI Yeast Anticancer Drug Screen. Data for the sgs1 mgt1 strain (AID 161);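 further: 0% = growth of cultures given vehicle only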; settings: S. cerevisiae sgs1 mgt1 strain, hits give high values
Method in brief: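 This yeast growth screen uses a strain with defined DNA-repair lesions; compound-treated growth is compared with vehicle-treated growth.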

[4] = NCI Yeast Anticancer Drug Screen. Data for the cln2 rad14 strain (AID 165);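 further: 0% = growth equal to vehicle treated cultures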; settings: S. cerevisiae cln2 rad14 strain, hits give high values
Method in brief: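 Yeast carrying cln2 and rad14 alterations (cell cycle control and DNA damage repair) were exposed to compounds. Growth inhibition was measured against vehicle-treated controls.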

[5] = NCI Yeast Anticancer Drug Screen. Data for the bub3 strain (AID 167); settings: S. cerevisiae bub3 mutant strain, hits give high values
Method in brief: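 In this screen, a yeast mutant lacking normal mitotic checkpoint function is challenged with compound. Relative growth versus vehicle gives the inhibition value.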

[6] = NCI Yeast Anticancer Drug Screen. Data for the mlh1 rad18 strain (AID 175); settings: S. cerevisiae mlh1 rad18 strain growth inhibition, hits give high values
Method in brief: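 Growth inhibition of the yeast strain was measured after compound exposure and expressed relative to vehicle-treated controls. The strain carries defined defects in DNA damage repair.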

[7] = at 5.0 µM (retest, dose inferred, filed as 0.5)
[8] = at 50.0 µM (retest, dose inferred, filed as 5.0)

Measured: growth inhibition

S=C(CSc1ccccc1)Nc1cccc2ccccc12
inactive: [1]; [7] 15% | [2]; [7] -12% | [2]; [8] 51% | [2]; at 50.0 µM 28.4% | [3]; [7] -4% | [3]; [8] 67% | [3]; at 50.0 µM 31.3% | [4]; [7] -11% | [4]; at 50.0 µM 58.5% | [5]; [7] 4% | [6]; [7] 1%
active: [1]; [8] 82% | [1]; at 50.0 µM 77% | [4]; [8] 72% | [5]; [8] 81% | [5]; at 50.0 µM 81.7% | [6]; [8] 81% | [6]; at 50.0 µM 79.5%

CC(=O)Nc1ccc(S(=O)(=O)/N=C2\C=CC(=O)c3ccccc32)cc1
inactive: [2]; [7] 4% | [2]; [8] 24% | [2]; at 50.0 µM 54.6% | [3]; [7] 1% | [3]; [8] 7% | [4]; [7] -9% | [4]; [8] -6% | [4]; at 50.0 µM -43.4% | [5]; [7] 5% | [5]; [8] 14% | [6]; [7] 5% | [6]; [8] 16%
active: [3]; at 50.0 µM 79.9% | [5]; at 50.0 µM 71.7% | [6]; at 50.0 µM 80%

CC(C)(C)CC(C)(C)NCc1cc(Cl)cc(Cc2cc(Cl)ccc2O)c1O
inactive: [1]; [7] 10% | [1]; at 50.0 µM 28.9% | [2]; [7] 9% | [2]; at 50.0 µM 46% | [3]; [7] 8% | [3]; at 50.0 µM 48.7% | [4]; [7] -4% | [4]; at 50.0 µM 16.8% | [5]; [7] 4% | [5]; at 50.0 µM 20.4% | [6]; [7] 19%
active: [1]; [8] 97% | [2]; [8] 98% | [3]; [8] 98% | [4]; [8] 94% | [5]; [8] 98% | [6]; [8] 98% | [6]; at 50.0 µM 78.7%

O=C1CCC(c2ccccc2)=NN1c1nc2ccccc2s1
inactive: [2]; [7] -3% | [3]; [7] 0% | [4]; [7] -3% | [5]; [7] -6% | [6]; [7] 4%
active: [2]; [8] 79% | [2]; at 50.0 µM 99.2% | [3]; [8] 85% | [3]; at 50.0 µM 99.2% | [4]; [8] 83% | [4]; at 50.0 µM 99% | [5]; [8] 95% | [5]; at 50.0 µM 99.3% | [6]; [8] 93% | [6]; at 50.0 µM 99.5%

COC1OC(CO)C(O)C(O)C1O (stereo not drawn)
inactive: [1]; at 50.0 µM -6.55% and -5.05% and -29.2% | [2]; at 50.0 µM -5.2% and 1.65% and -23.1% | [3]; at 50.0 µM -4.3% and -4.25% and -9.9% | [4]; at 50.0 µM 16.9% and -53.9% and -37.4% | [5]; at 50.0 µM -12.3% and 5.7% and -2.25% | [6]; at 50.0 µM 0.8% and 7.3% and -8.25%

CCOC1=Cc2c(oc3c(C(C)(C)C)cc(OCC)cc23)OC(C(C)(C)C)=C1
inactive: [1]; [7] 22% | [2]; [7] 22% | [3]; [7] 28% | [4]; [7] 13% | [5]; [7] 32% | [6]; [7] 44% | [6]; at 50.0 µM 19.6%
active: [1]; [8] 95% | [1]; at 50.0 µM 71.2% | [2]; [8] 98% | [2]; at 50.0 µM 85.3% | [3]; [8] 97% | [3]; at 50.0 µM 73.4% | [4]; [8] 96% | [4]; at 50.0 µM 75.7% | [5]; [8] 98% | [5]; at 50.0 µM 78.7% | [6]; [8] 94%

OCC(O)C(O)C(O)C(O)C(O)CO (stereo not drawn)
inactive: [1]; at 50.0 µM 1% and 8% and 21.3% | [2]; at 50.0 µM 0.1% and 6.15% and -9.7% | [3]; at 50.0 µM 16.6% and 21.1% and 25.2% | [4]; at 50.0 µM -45.4% and -8.8% and -1.35% | [5]; at 50.0 µM 17.6% and -3.1% and 37.1% | [6]; at 50.0 µM 10.2% and 22.1% and 10.4%

COc1cc(/C=C2\CCOC2=O)ccc1O
inactive: [1]; at 50.0 µM 1% and -1.15% and 3.7% | [2]; at 50.0 µM -1.45% and 31.7% and 1.8% | [3]; at 50.0 µM -7.55% and 1.8% and -18.2% | [4]; at 50.0 µM -9.15% and 14.1% and -3.85% | [5]; at 50.0 µM 3.6% and 13.2% and 9.3% | [6]; at 50.0 µM -5.35% and -1.3% and -13.3%

OCCN1CCN(CCCN2c3cc(Cl)ccc3Sc3ccsc32)CC1
active: [1]; [8] 98% | [1]; at 50.0 µM 98.5% | [2]; [8] 98% | [2]; at 50.0 µM 98.4% | [3]; [8] 95% | [3]; at 50.0 µM 98.7% | [4]; [8] 97% | [4]; at 50.0 µM 94.4% | [5]; [8] 97% | [5]; at 50.0 µM 97.6% | [6]; [8] 97% | [6]; at 50.0 µM 98.1%
inactive: [1]; [7] -8% | [2]; [7] 0% | [3]; [7] -7% | [4]; [7] -7% | [5]; [7] -2% | [6]; [7] -7%

CC(=O)SC(SC(C)=O)SC(C)=O
active: [1]; [8] 93% | [1]; at 50.0 µM 93.9% | [2]; [8] 98% | [2]; at 50.0 µM 93.1% | [3]; [8] 94% | [3]; at 50.0 µM 93.1% | [4]; [8] 97% | [4]; at 50.0 µM 89.6% | [5]; [8] 99% | [5]; at 50.0 µM 92% | [6]; [8] 99% | [6]; at 50.0 µM 90.5%
inactive: [1]; [7] 11% | [2]; [7] 0% | [3]; [7] 15% | [4]; [7] 20% | [5]; [7] 29% | [6]; [7] 16%

C/C(=N/NC(=S)N1CCCCC1)c1cccc(/C(C)=N\NC(=S)N2CCCCC2)n1
inactive: [2]; [7] -1% | [3]; [7] 6% | [4]; [7] -10% | [5]; [7] 8% | [6]; [7] -3%
active: [2]; [8] 95% | [2]; at 50.0 µM 88% | [3]; [8] 96% | [3]; at 50.0 µM 74.7% | [4]; [8] 94% | [4]; at 50.0 µM 87.3% | [5]; [8] 94% | [5]; at 50.0 µM 90% | [6]; [8] 95% | [6]; at 50.0 µM 88.2%

O=C(CNc1ccc(Cl)cc1)Nn1c(-c2ccccc2)nc2ccccc2c1=O
active: [3]; at 50.0 µM 79% | [6]; at 50.0 µM 81.3%
inactive: [2]; [7] -9% | [2]; [8] 42% | [2]; at 50.0 µM 56.6% | [3]; [7] 10% | [3]; [8] 30% | [4]; [7] 11% | [4]; [8] 32% | [4]; at 50.0 µM 45.2% | [5]; [7] -7% | [5]; [8] 31% | [5]; at 50.0 µM 62.1% | [6]; [7] 4% | [6]; [8] 51%
